About 2,000 (36%) of roughly 5,500 compounds were called active. Roughly 18% stayed inconclusive and do not appear here. No stated cut-off is given here; in the data, active means normalized growth mostly below about 0.91 (no sharp cut-off); inconclusive means no clear call, values can overlap the other calls; inactive means mostly above about 0.92. The list shows a part of the results.
Assay: chemical genetic growth profiling, strain panel (AID 1159580);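 further: tested at 20 µM; growth read once vehicle control cultures reached saturation at 30 °C; 1 = growth at the plate median or of vehicle wells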
Conditions: growth OD

Measured: normalized growth

CCN(CC)CCNC(=O)c1cc(Br)c(N)cc1OC
inactive: S. cerevisiae deletion strains, locus YJR043C, strain POL32, stronger effect = lower value 0.917 | S. cerevisiae deletion strains, locus YJR066W, strain TOR1, stronger effect = lower value 0.933 | S. cerevisiae deletion strains, locus YKL009W, strain mrt4, stronger effect = lower value 0.955 | S. cerevisiae deletion strains, locus YKL068W, stronger effect = lower value 0.989 | S. cerevisiae deletion strains, locus YKL085W, strain MDH1 (second series), stronger effect = lower value 0.993 | S. cerevisiae deletion strains, locus YKL085W, strain MDH1, stronger effect = lower value 0.993 | S. cerevisiae deletion strains, locus YKL160W, strain elf1, stronger effect = lower value 0.985 | S. cerevisiae deletion strains, locus YKL190W, strain CNB1, stronger effect = lower value 0.982 | S. cerevisiae deletion strains, locus YKR001C, strain vps1, stronger effect = lower value 0.984 | S. cerevisiae deletion strains, locus YKR026C, strain gcn3, stronger effect = lower value 0.971 | S. cerevisiae deletion strains, locus YKR091W, strain srl3, stronger effect = lower value 0.99 | S. cerevisiae deletion strains, locus YLL001W, strain dnm1, stronger effect = lower value 1 | S. cerevisiae deletion strains, locus YLL026W, stronger effect = lower value 0.99 | S. cerevisiae deletion strains, locus YLL041C, strain sdh2, stronger effect = lower value 0.98 | S. cerevisiae deletion strains, locus YLR027C, strain aat2, stronger effect = lower value 0.992 | S. cerevisiae deletion strains, locus YLR039C, strain RIC1, stronger effect = lower value 0.974 | S. cerevisiae deletion strains, locus YLR058C, strain SHM2, stronger effect = lower value 0.971 | S. cerevisiae deletion strains, locus YLR102C, strain apc9, stronger effect = lower value 0.991 | S. cerevisiae deletion strains, locus YLR113W, strain HOG1, stronger effect = lower value 1.01 | S. cerevisiae deletion strains, locus YLR221C, strain rsa3, stronger effect = lower value 0.992 | S. cerevisiae deletion strains, locus YLR258W, strain gsy2, stronger effect = lower value 0.991 | S. cerevisiae deletion strains, locus YLR262C, strain YPT6 (second series), stronger effect = lower value 1.02 | S. cerevisiae deletion strains, locus YLR262C, strain YPT6, stronger effect = lower value 0.958 | S. cerevisiae deletion strains, locus YLR268W, strain sec22, stronger effect = lower value 0.983 | S. cerevisiae deletion strains, locus YLR320W, strain mms22, stronger effect = lower value 1.01 | S. cerevisiae deletion strains, locus YLR330W, strain CHS5, stronger effect = lower value 1 | S. cerevisiae deletion strains, locus YLR342W, strain FKS1 (second series), stronger effect = lower value 1.08 | S. cerevisiae deletion strains, locus YLR342W, strain FKS1, stronger effect = lower value 0.991 | S. cerevisiae deletion strains, locus YLR357W, strain rsc2, stronger effect = lower value 0.974 | S. cerevisiae deletion strains, locus YLR370C, strain arc18, stronger effect = lower value 0.994 | S. cerevisiae deletion strains, locus YLR371W, strain rom2, stronger effect = lower value 0.995 | S. cerevisiae deletion strains, locus YLR384C, strain iki3, stronger effect = lower value 0.991 | S. cerevisiae deletion strains, locus YLR418C, strain cdc73, stronger effect = lower value 1.04 | S. cerevisiae deletion strains, locus YML016C, strain PPZ1, stronger effect = lower value 0.994 | S. cerevisiae deletion strains, locus YML032C, strain rad52, stronger effect = lower value 0.968 | S. cerevisiae deletion strains, locus YML120C, strain ndi1, stronger effect = lower value 0.99 | S. cerevisiae deletion strains, locus YML124C, strain tub3, stronger effect = lower value 0.98 | S. cerevisiae deletion strains, locus YMR058W, strain fet3, stronger effect = lower value 0.982 | S. cerevisiae deletion strains, locus YMR078C, strain ctf18, stronger effect = lower value 0.988 | S. cerevisiae deletion strains, locus YMR125W, strain sto1, stronger effect = lower value 0.975 | S. cerevisiae deletion strains, locus YMR129W, stronger effect = lower value 0.986 | S. cerevisiae deletion strains, locus YMR205C, strain PFK2, stronger effect = lower value 1.03 | S. cerevisiae deletion strains, locus YMR223W, strain ubp8, stronger effect = lower value 1.02 | S. cerevisiae deletion strains, locus YMR231W, strain pep5, stronger effect = lower value 1 | S. cerevisiae deletion strains, locus YMR307W, strain GAS1, stronger effect = lower value 1.07 | S. cerevisiae deletion strains, locus YNL067W, strain RPL9B, stronger effect = lower value 0.964 | S. cerevisiae deletion strains, locus YNL071W, strain lat1, stronger effect = lower value 0.987 | S. cerevisiae deletion strains, locus YNL153C, strain GIM3, stronger effect = lower value 0.961 | S. cerevisiae deletion strains, locus YNL183C, strain NPR1, stronger effect = lower value 0.956 | S. cerevisiae deletion strains, locus YNL209W, strain ssb2, stronger effect = lower value 0.988 | S. cerevisiae deletion strains, locus YNL233W, strain BNI4, stronger effect = lower value 0.957 | S. cerevisiae deletion strains, locus YNL248C, strain rpa49, stronger effect = lower value 0.969 | S. cerevisiae deletion strains, locus YNL250W, strain rad50, stronger effect = lower value 0.986 | S. cerevisiae deletion strains, locus YNL271C, strain bni1, stronger effect = lower value 0.988 | S. cerevisiae deletion strains, locus YNL298W, strain CLA4, stronger effect = lower value 0.985 | S. cerevisiae deletion strains, locus YNL307C, strain MCK1, stronger effect = lower value 0.981 | S. cerevisiae deletion strains, locus YNL322C, strain KRE1 (second series), stronger effect = lower value 0.987 | S. cerevisiae deletion strains, locus YNR049C, strain mso1, stronger effect = lower value 0.969 | S. cerevisiae deletion strains, locus YNR052C, strain pop2, stronger effect = lower value 0.992 | S. cerevisiae deletion strains, locus YOL006C, strain TOP1, stronger effect = lower value 0.879 | S. cerevisiae deletion strains, locus YOL012C, strain htz1 1.14 | S. cerevisiae deletion strains, locus YOL147C, strain pex11, stronger effect = lower value 0.989 | S. cerevisiae deletion strains, locus YOR001W, strain rrp6, stronger effect = lower value 0.966 | S. cerevisiae deletion strains, locus YOR061W, strain CKA2, stronger effect = lower value 0.97 | S. cerevisiae deletion strains, locus YOR069W, strain VPS5, stronger effect = lower value 0.992 | S. cerevisiae deletion strains, locus YOR070C, strain gyp1, stronger effect = lower value 0.996 | S. cerevisiae deletion strains, locus YOR080W, strain dia2, stronger effect = lower value 0.975 | S. cerevisiae deletion strains, locus YOR083W, strain WHI5, stronger effect = lower value 0.978 | S. cerevisiae deletion strains, locus YOR106W, strain vam3, stronger effect = lower value 0.992 | S. cerevisiae deletion strains, locus YOR136W, strain idh2, stronger effect = lower value 0.977 | S. cerevisiae deletion strains, locus YOR144C, strain elg1, stronger effect = lower value 0.998 | S. cerevisiae deletion strains, locus YOR184W, strain ser1, stronger effect = lower value 0.987 | S. cerevisiae deletion strains, locus YOR231W, strain MKK1, stronger effect = lower value 0.96 | S. cerevisiae deletion strains, locus YOR265W, strain rbl2, stronger effect = lower value 0.996 | S. cerevisiae deletion strains, locus YOR270C, strain vph1, stronger effect = lower value 1.01 | S. cerevisiae deletion strains, locus YOR290C, strain snf2, stronger effect = lower value 0.956 | S. cerevisiae deletion strains, locus YOR316C, strain cot1, stronger effect = lower value 0.975 | S. cerevisiae deletion strains, locus YPL051W, strain arl3, stronger effect = lower value 0.981 | S. cerevisiae deletion strains, locus YPL078C, strain atp4, stronger effect = lower value 0.975 | S. cerevisiae deletion strains, locus YPL106C, strain sse1, stronger effect = lower value 0.965 | S. cerevisiae deletion strains, locus YPL240C, strain hsp82, stronger effect = lower value 0.98 | S. cerevisiae deletion strains, locus YPL256C, strain CLN2, stronger effect = lower value 0.963 | S. cerevisiae deletion strains, locus YPR119W, strain clb2, stronger effect = lower value 0.99 | S. cerevisiae deletion strains, locus YPR141C, strain kar3, stronger effect = lower value 0.99 | S. cerevisiae deletion strains, locus YPR163C, strain tif3, stronger effect = lower value 0.998 | S. cerevisiae deletion strains, locus YPR167C, strain met16, stronger effect = lower value 0.991 | S. cerevisiae deletion strains, strain wtn01, stronger effect = lower value 1.03 | S. cerevisiae strains, strain wild type, stronger effect = lower value 0.987
